Calls of active or inactive are those of the source. How the source made its calls: active means hit-call score of the fitted dose curve at least 0.9, where 1 is the maximum; inactive means score below 0.9.

Holding throughout (conditions): mRNA level, 48 h; actives raise or lower the signal
Read-out in test [1]: Caspase-3 (Homo sapiens) (UniProt P42574)
The test is described as follows: LTEA_HepaRG_CASP3: Life Technologies and Expression Analysis (LTEA) Assay for cysteine-aspartic acid protease (CASP3) using HepaRG (AID 2283477). The method in brief:
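Transcript-level assay: CASP3 mRNA in human HepaRG after 48 h treatment, eight half-log concentrations from 100 uM in 0.5% DMSO, quantified by qRT-PCR.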

Read-out in test [2]: Cytochrome P450 (CYP24A1), CYP24A1 (gene 1591)
Kind of test: LTEA_HepaRG_CYP24A1: Life Technologies and Expression Analysis (LTEA) Assay for Cytochrome P450 (CYP24A1) using HepaRG (AID 2283478). The method in brief:
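Gene expression of CYP24A1 by TaqMan qRT-PCR in HepaRG after 48 h treatment, highest concentration 100 uM; activity fitted in both directions relative to DMSO vehicle.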

Read-out in test [3]: Cytochrome P450 (CYP1A2), CYP1A2 (gene 1544)
The test is described as follows: LTEA_HepaRG_CYP1A2: Life Technologies and Expression Analysis (LTEA) Assay for Cytochrome P450 (CYP1A2) using HepaRG (AID 2283479). The method in brief:
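In duplicate wells, HepaRG cultures maintained in 0.5% DMSO were treated 48 h across an 8-point, half-log series topping at 100 uM; phenobarbital (1 mM) served as induction control. Expression was read by qRT-PCR.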

Read-out in test [4]: cysteine-aspartic acid protease (CASP8), CASP8 (gene 841)
The test is described as follows: LTEA_HepaRG_CASP8: Life Technologies and Expression Analysis (LTEA) Assay for cysteine-aspartic acid protease (CASP8) using HepaRG (AID 2283480). The method in brief:
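CASP8 transcript measured by TaqMan qRT-PCR with ACTB/GAPDH/POLR2A normalization, after 48 h chemical exposure of HepaRG cells in serum-free induction medium. Eight concentrations, top 100 uM, half-log steps, 0.5% DMSO vehicle; fits in both directions versus DMSO.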

Read-out in test [5]: Cytochrome P450 (CYP2B6), CYP2B6 (gene 1555)
Kind of test: LTEA_HepaRG_CYP2B6: Life Technologies and Expression Analysis (LTEA) Assay for Cytochrome P450 (CYP2B6) using HepaRG (AID 2283481). The method in brief:
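Human HepaRG, 48 h dosing, 0.5% DMSO vehicle, top dose 100 uM. CYP2B6 transcript by qRT-PCR, housekeeping-normalized, bidirectional curve fit.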

Read-out in test [6]: Cytochrome P450 2C19 (Homo sapiens) (UniProt P33261)
The test is described as follows: LTEA_HepaRG_CYP2C19: Life Technologies and Expression Analysis (LTEA) Assay for CYP2C19 using HepaRG (AID 2283482). The method in brief: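 Endpoint: CYP2C19 mRNA change, bidirectional fit vs 0.5% DMSO. Cells: HepaRG, 48 h exposure, eight-point series topping at 100 uM. Quantitation: qRT-PCR normalized to ACTB, GAPDH, POLR2A.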

Read-out in test [7]: CYP2C8 (gene 1558)
The test is described as follows: LTEA_HepaRG_CYP2C8: Life Technologies and Expression Analysis (LTEA) Assay for CYP2C8 using HepaRG (AID 2283483). The method in brief: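 CYP2C8 expression measured by TaqMan qRT-PCR and normalized to three housekeeping genes. HepaRG cultures were treated for 48 h with an eight-point half-log series topping at 100 uM, vehicle 0.5% DMSO, duplicates; fitted both directions against DMSO.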

Read-out in test [8]: CYP2C9 (gene 1559)
The test is described as follows: LTEA_HepaRG_CYP2C9: Life Technologies and Expression Analysis (LTEA) Assay for CYP2C9 using HepaRG (AID 2283484). The method in brief:
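CYP2C9 transcript level, quantified by TaqMan qRT-PCR against three housekeeping genes, was fitted bidirectionally relative to 0.5% DMSO. HepaRG cultures were treated 48 h, in duplicate, at eight half-log concentrations topping at 100 uM.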

Read-out in test [9]: CYP2E1 (gene 1571)
Kind of test: LTEA_HepaRG_CYP2E1: Life Technologies and Expression Analysis (LTEA) Assay for CYP2E1 using HepaRG (AID 2283485). The method in brief:
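Assay uses 48 h exposure of HepaRG hepatic cells, eight concentrations to 100 uM. Expression of CYP2E1 is quantified by TaqMan qRT-PCR with ACTB, GAPDH and POLR2A normalization; curves fitted in both directions relative to vehicle.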

Read-out in test [10]: CYP4A11 (gene 1579)
Kind of test: LTEA_HepaRG_CYP4A11: Life Technologies and Expression Analysis (LTEA) Assay for CYP4A11 using HepaRG (AID 2283486). The method in brief: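 Human hepatic HepaRG cultures receive duplicate 48 h exposures across a concentration-response series topping at 100 uM. Expression changes in CYP4A11 are measured by qRT-PCR relative to DMSO controls.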

Read-out in test [11]: DNA damage-inducible transcript 3 (DDIT3), DDIT3 (gene 1649)
The test is described as follows: LTEA_HepaRG_DDIT3: Life Technologies and Expression Analysis (LTEA) Assay for DNA damage-inducible transcript 3 (DDIT3) using HepaRG (AID 2283488). The method in brief: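 Eight-point concentration-response (100 uM highest, half-log dilutions) in HepaRG, 48 h, duplicate wells. Endpoint: qRT-PCR mRNA, normalized (ACTB, GAPDH, POLR2A), bidirectional fitting with DMSO as baseline.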

Read-out in test [12]: Pro-epidermal growth factor (Homo sapiens) (UniProt P01133)
Kind of test: LTEA_HepaRG_EGF: Life Technologies and Expression Analysis (LTEA) Assay for Epidermal growth factor (EGF) using HepaRG (AID 2283489). The method in brief:
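Concentration-response mRNA assay: HepaRG cells dosed 48 h (max 100 uM, 0.5% DMSO), EGF measured by qRT-PCR and normalized to ACTB/GAPDH/POLR2A.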

Read-out in test [13]: Early growth response protein 1 (EGR1) transcription factor, EGR1 (gene 1958)
The test is described as follows: LTEA_HepaRG_EGR1: Life Technologies and Expression Analysis (LTEA) Assay for Early growth response protein 1 (EGR1) transcription factor using HepaRG (AID 2283490). The method in brief:
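EGR1 transcript levels quantified by qRT-PCR (Fluidigm arrays) against three housekeeping genes after 48 h chemical exposure of HepaRG cells. Eight-point half-log series topping at 100 uM, 0.5% DMSO vehicle, analyzed for gain or loss.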

Read-out in test [14]: Ezrin (EZR), EZR (gene 7430)
The test is described as follows: LTEA_HepaRG_EZR: Life Technologies and Expression Analysis (LTEA) Assay for Ezrin (EZR) using HepaRG (AID 2283491). The method in brief:
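Read-out is EZR transcript level by qRT-PCR, normalized to three housekeeping genes and fitted bidirectionally against the DMSO control. Human HepaRG cells received test chemicals for 48 h at eight half-log concentrations up to 100 uM in 0.5% DMSO.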

Read-out in test [15]: Cytochrome P450 3A7 (Homo sapiens) (UniProt P24462)
Kind of test: LTEA_HepaRG_CYP3A7: Life Technologies and Expression Analysis (LTEA) Assay for CYP3A7 using HepaRG (AID 2283492). The method in brief: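 qRT-PCR of CYP3A7 in HepaRG lysates after 48 h treatment; concentration-response (8 points, max 100 uM) analysed bidirectionally relative to 0.5% DMSO controls.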

Read-out in test [16]: CYP3A5 (gene 1577)
Kind of test: LTEA_HepaRG_CYP3A5: Life Technologies and Expression Analysis (LTEA) Assay for CYP3A5 using HepaRG (AID 2283493). The method in brief: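 Readout was CYP3A5 mRNA by qRT-PCR. HepaRG cultures were exposed for 48 h in serum-free induction medium to chemicals at up to 100 uM, and responses were fitted in both directions relative to DMSO vehicle.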

Read-out in test [17]: Fatty Acid-Binding Protein 1 (FABP1), FABP1 (gene 2168)
Kind of test: LTEA_HepaRG_FABP1: Life Technologies and Expression Analysis (LTEA) Assay for Fatty Acid-Binding Protein 1 (FABP1) using HepaRG (AID 2283494). The method in brief:
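FABP1 expression by TaqMan qRT-PCR, normalised to three housekeeping genes, in HepaRG cells after 48 h chemical treatment. Eight-point half-log series topping at 100 uM in 0.5% DMSO, duplicates; gain or loss fitted relative to vehicle.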

Read-out in test [18]: Cytochrome P450 4A22 (Homo sapiens) (UniProt Q5TCH4)
Kind of test: LTEA_HepaRG_CYP4A22: Life Technologies and Expression Analysis (LTEA) Assay for Cytochrome P450 4A22 (CYP4A22) using HepaRG (AID 2283495). The method in brief: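 Concentration-response (8 points, max 100 uM, 0.5% DMSO) in human HepaRG liver cells after 48 h exposure. CYP4A22 mRNA by TaqMan qRT-PCR with housekeeping-gene normalization.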

Read-out in test [19]: Cytochrome P450 7A1 (Homo sapiens) (UniProt P22680)
Kind of test: LTEA_HepaRG_CYP7A1: Life Technologies and Expression Analysis (LTEA) Assay for Cytochrome P450 7A1 (CYP7A1) using HepaRG (AID 2283496). The method in brief:
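Using 0.5% DMSO as vehicle and baseline, chemicals were tested in duplicate over an 8-point range from 100 uM on HepaRG cells for 48 h; qRT-PCR signals were normalised to ACTB, GAPDH and POLR2A.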

Read-out in test [20]: Glutathione S-Transferase (GSTA2), GSTA2 (gene 2939)
The test is described as follows: LTEA_HepaRG_GSTA2: Life Technologies and Expression Analysis (LTEA) Assay for Glutathione S-Transferase (GSTA2) using HepaRG (AID 2283497). The method in brief: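 GSTA2 transcript levels came from Fluidigm TaqMan qRT-PCR normalized to three housekeeping genes, fitted in both directions against DMSO. HepaRG cultures received chemicals for 48 h in serum-free induction medium (0.5% DMSO), 8 half-log concentrations up to 100 uM, duplicate.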

Chain of Caspase-3 (Homo sapiens) (P42574 whole entry, looked up): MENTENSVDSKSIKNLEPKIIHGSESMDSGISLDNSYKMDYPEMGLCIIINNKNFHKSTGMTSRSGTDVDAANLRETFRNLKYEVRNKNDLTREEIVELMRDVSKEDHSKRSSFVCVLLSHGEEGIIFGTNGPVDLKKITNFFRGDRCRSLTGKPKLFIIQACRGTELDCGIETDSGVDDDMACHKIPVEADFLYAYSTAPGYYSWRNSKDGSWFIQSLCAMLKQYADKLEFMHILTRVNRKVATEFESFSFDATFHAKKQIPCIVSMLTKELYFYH
Chain of Cytochrome P450 2C19 (Homo sapiens) (P33261 whole entry, looked up): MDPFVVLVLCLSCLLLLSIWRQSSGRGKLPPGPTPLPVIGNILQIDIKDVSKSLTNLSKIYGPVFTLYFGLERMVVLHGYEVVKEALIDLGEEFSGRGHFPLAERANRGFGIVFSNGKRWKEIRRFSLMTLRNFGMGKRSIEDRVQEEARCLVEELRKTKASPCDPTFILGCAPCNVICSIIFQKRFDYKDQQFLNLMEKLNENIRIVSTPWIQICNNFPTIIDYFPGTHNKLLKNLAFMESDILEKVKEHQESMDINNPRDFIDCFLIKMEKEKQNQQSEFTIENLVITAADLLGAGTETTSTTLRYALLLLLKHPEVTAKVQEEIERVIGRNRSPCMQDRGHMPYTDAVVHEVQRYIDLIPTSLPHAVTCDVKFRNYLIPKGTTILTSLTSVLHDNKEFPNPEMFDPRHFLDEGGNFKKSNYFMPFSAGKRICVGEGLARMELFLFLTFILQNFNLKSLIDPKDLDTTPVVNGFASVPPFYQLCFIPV
Chain of Cytochrome P450 3A7 (Homo sapiens) (P24462 whole entry, looked up): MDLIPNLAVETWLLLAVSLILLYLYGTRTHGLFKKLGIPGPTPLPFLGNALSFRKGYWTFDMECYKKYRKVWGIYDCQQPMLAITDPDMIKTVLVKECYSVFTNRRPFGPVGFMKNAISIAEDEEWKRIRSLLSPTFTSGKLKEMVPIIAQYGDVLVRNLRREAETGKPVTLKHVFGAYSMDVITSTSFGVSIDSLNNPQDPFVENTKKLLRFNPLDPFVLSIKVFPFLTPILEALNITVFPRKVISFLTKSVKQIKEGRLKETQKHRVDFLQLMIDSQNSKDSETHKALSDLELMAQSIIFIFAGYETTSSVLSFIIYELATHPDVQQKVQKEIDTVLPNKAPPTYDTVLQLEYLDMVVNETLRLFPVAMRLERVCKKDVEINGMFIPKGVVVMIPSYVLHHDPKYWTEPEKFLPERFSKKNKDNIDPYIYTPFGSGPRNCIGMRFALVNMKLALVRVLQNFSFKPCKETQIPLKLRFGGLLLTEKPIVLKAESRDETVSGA

Consider `CCCCCCCCCCCCc1cccc(S(=O)(=O)O)c1`, for which the result in test [1], in test [2], in test [4], in [5], in test [8] and in [9] was inactive. The result in [12], in [13], in [14], in test [16], in [17] and in test [19] was inactive. In addition, the compound was classed as inactive in test [20]. Also, the half-maximal activity concentration (AC50) in test [3] was 45 µM (active); in test [6], 22.7 µM (active); in test [7], 45 µM (active); in test [10], 21.6 µM (active); in [11] it was 45 µM (active); in [15], 20.4 µM (active). Moreover, in test [18], the concentration at half-maximal activity (AC50) was 25.6 µM (active).

Consider `N#Cc1cccnc1`, for which the result in test [1], in test [2], in test [3], in [4], in test [5] and in [6] was inactive. The compound was classed as inactive in test [7], in test [8], in test [9], in test [10], in [11] and in test [12]. In addition, the compound was called inactive in test [13], in [14], in [15], in test [16], in test [17] and in test [18]. For the same compound, the call in test [19] and in test [20] was inactive.

In the case of `Clc1cccc(Cl)c1Cl`, the compound was called inactive in test [1], in [2], in test [3], in test [4], in [5] and in test [6]. In addition, the compound was classed as inactive in test [7], in test [8], in test [9], in [10], in [11] and in test [12]. The compound was called inactive in test [13], in test [14], in test [15], in test [16], in test [17] and in test [18]. Further, the call in [19] and in test [20] was inactive.

For `CN(C)C(=S)S`, the result in test [1], in [2], in test [4], in [6], in test [7] and in test [8] was inactive. In addition, the compound was called inactive in test [9], in [10], in [11], in test [13], in [14] and in test [15]. The compound was called inactive in [16], in [17] and in [20]. For the same compound, the values for the AC50 in [3] and in test [5] were 72.3 µM (active) and 29.7 µM (active), respectively.

On to `CC(C)O.CC(C)O.OCCN(CCO)CCO.OCCN(CCO)CCO.[Ti]`, for which the outcome in test [1], in [2], in [3], in test [4], in [6] and in test [7] was inactive. Further, the result in test [8], in test [10], in test [11], in test [12], in test [13] and in test [14] was inactive. Further, the compound was called inactive in test [15], in [16], in test [17], in test [18], in [19] and in test [20]. The AC50 in [9] was 50 µM (active).

Take `COc1ccccc1N`: the result in test [1], in [2], in [3], in test [4], in [6] and in test [7] was inactive. Moreover, the call in test [8], in [9], in test [10], in [11], in test [12] and in test [13] was inactive. The outcome in test [14], in [15], in test [16], in test [17], in [18] and in test [19] was inactive. For the same compound, the call in [20] was inactive. The AC50 in test [5] is 24.3 µM (active).

With `Oc1c(Cl)cc(Cl)cc1Cl`, the outcome in test [1], in test [11], in [12], in [13], in test [14] and in test [17] was inactive. The result in test [20] was inactive. Moreover, the concentration at half-maximal activity (AC50) in test [4] was 50 µM (active).

Values taken from PubChem BioAssay (EPA / NIEHS).
